Source: PubChem BioAssay (NCI)
Compounds without any hit were thinned out: in the full panel of roughly 83,000, 20% have a hit.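 Single-dose data. Exposure time 48 hours. Values below 10 considered active.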 Values without a mark were called inactive. The source made the active and inactive calls.

Tests used:
Assay in all cases: NCI-60 one-dose screen, 48 h (100 = growth as untreated, 0 = no growth, -100 = all killed)
NCI-H23 lung = conditions: 10 µM unless noted
NCI-H226 lung = conditions: 10 µM unless noted
NCI-H322M lung = conditions: 10 µM unless noted
HOP-62 NSCLC = conditions: 10 µM unless noted
NCI-H460 lung = conditions: 10 µM unless noted
786-0 renal = conditions: 10 µM unless noted
MDA-MB-231 breast = conditions: 10 µM unless noted
SF-268 CNS = conditions: 10 µM unless noted
SF-539 CNS = conditions: 10 µM unless noted
HCT-15 colon = conditions: 10 µM
U251 CNS = conditions: 10 µM unless noted
PC-3 prostate = conditions: 10 µM unless noted
SK-MEL-28 melanoma = conditions: 10 µM unless noted
SN12C renal = conditions: 10 µM unless noted
HS 578T breast = conditions: 10 µM unless noted
NCI/ADR-RES ovarian = conditions: 10 µM unless noted
SW-620 colon = conditions: 10 µM unless noted
MCF7 breast = conditions: 10 µM unless noted
HCT-116 colon = conditions: 10 µM unless noted
KM12 colon = conditions: 10 µM unless noted

Structure (SMILES)	growth (NCI-H23 lung)	growth (NCI-H226 lung)	growth (NCI-H322M lung)	growth (HOP-62 NSCLC)	growth (NCI-H460 lung)	growth (786-0 renal)	growth (MDA-MB-231 breast)	growth (SF-268 CNS)	growth (SF-539 CNS)	growth (HCT-15 colon)	growth (U251 CNS)	growth (PC-3 prostate)	growth (SK-MEL-28 melanoma)	growth (SN12C renal)	growth (HS 578T breast)	growth (NCI/ADR-RES ovarian)	growth (SW-620 colon)	growth (MCF7 breast)	growth (HCT-116 colon)	growth (KM12 colon)
O=CC(Br)C(Br)c1ccccc1 (stereo not drawn)	104%	97.7%	103%	107%	102%	106%	96.5%	95.7%	94%	78.1%	102%	94.7%	93.7%	86.7%	97.2%	100%	19.5%	44.1%	2.83% (active)	96.1%
CCCCNCCc1ccccn1	99.9%	110%	113%	107%	107%	97.6%	114%	107%	109%	102%		96%	104%	112%	107%	105%	103%	92.1%	102%	102%
O=[As]c1ccc(C(=O)c2ccc(Oc3ccccc3)cc2)cc1 (stereo not drawn)	-77.5% (active)	-85.5% (active)	-79.1% (active)	-98.3% (active)	-31.9% (active)	-99.6% (active)	-98.4% (active)	-89.2% (active)	-98.4% (active)	-78.3% (active)	-100% (active)	-61.4% (active)	-96.3% (active)	-98.4% (active)	59.7%	-52.4% (active)	-82.6% (active)	-48.6% (active)	-99.2% (active)	-87.2% (active)
CCN(CC)c1ccc(C=C2C(=O)NC(=S)NC2=O)cc1	93.4%	85.5%	104%	98.1%	104%	96.7%	93.7%	80.1%	97.4%	77.5%	77%		103%	91.8%	88.6%	100%	77.9%	60.3%	93.9%	96.8%
O=[N+]([O-])c1ccccc1N1CCNCC1	96.4%	107%	96%	89.4%	109%	94.1%	114%	95.2%	99.8%	105%	97.4%	103%	104%	97.1%	107%	93.6%	104%	105%	101%	101%
O=C1NC(=O)C(CN2C(=O)C3(c4ccccc42)[C@H](Cl)C(=O)N3c2ccccc2)C(=O)N1 (stereo partly drawn)	69.1%	76.4%	90.6%	66.3%	94.8%	94%	51.4%	84.7%	74.1%	94.7%	72.6%	83.6%	76.8%	97.4%	71%	86.7%	72.5%	18.4%	79.9%	86.3%
CC(=O)O[C@H]1CC[C@H]2[C@@H]3CC[C@H]4CC=C(C)C[C@]4(C)[C@H]3CC[C@]12C	104%	103%	104%	98.9%	113%	100%	109%	100%	96.2%	98.6%	110%	99.3%	112%	101%	109%	109%	109%	100%	103%	103%
O=C1NC(=O)C(Cc2ccccc2)(Cc2ccccc2)C(=O)N1	111%	105%	111%	95.8%	110%	98.6%	98.9%	109%	110%	108%	102%	105%	97.9%	104%	109%	113%	107%	94.8%	107%	105%
